# Measured values taken from PubChem BioAssay.
# Entries with a potency or affinity are not part of this list. The source made the active and inactive calls. How the calls were made is not given here.
# Test system: not listed separately
# Assay: toxicity toward HepG2 liver cells – cell-based, plate reader, cherry-pick, antagonist series, cytotoxicity control, dose response (AID 743416)
# Details: series mostly up to 26 µM
row,SMILES,outcome
1,CCC(=O)N(C)C[C@H]1Oc2cc(C#CCC(C)C)ccc2S(=O)(=O)N([C@H](C)CO)C[C@@H]1C,inactive
2,O=C(NCCc1ccc(Cl)cc1)c1ccc2c(c1)OCCO2,inactive
3,C[C@H]1CCCCO[C@@H](CN(C)C(=O)Nc2ccc3c(c2)OCO3)[C@@H](C)CN([C@@H](C)CO)C(=O)c2cc(NC(=O)NC3CCCCC3)ccc2O1,inactive
4,C[C@H](CO)N1C[C@H](C)[C@H](CN(C)C(=O)Nc2ccc(C(F)(F)F)cc2)OCCCC[C@H](C)Oc2ccc(NC(=O)CCC(F)(F)F)cc2C1=O,inactive
5,COc1ccc(NC(=O)N(C)C[C@@H]2OCCCC[C@H](C)Oc3ccc(NC(=O)C4CCCCC4)cc3C(=O)N([C@H](C)CO)C[C@@H]2C)cc1,inactive
6,Cc1ccc(-n2cc(CN(C)Cc3nccn3C)c(-c3cccc(C)c3)n2)cc1,inactive
7,CN(C(=O)COC(=O)c1nc(Cl)c(Cl)c(Cl)c1Cl)C1CCS(=O)(=O)C1 (stereo not drawn),inactive
8,C[C@H](CO)N1C[C@H](C)[C@H](CN(C)C(=O)Nc2ccccc2)OCCCC[C@H](C)Oc2ccc(NC(=O)C3CCCCC3)cc2C1=O,inactive
9,NCC[C@H]1CC[C@H](NS(=O)(=O)Cc2ccccc2)[C@@H](CO)O1,inactive
10,COc1ccc(-c2cc(C(=O)Nc3cccc(O)c3)no2)cc1,inactive
11,COc1ccc(S(=O)(=O)N(C)C[C@@H]2OCCCC[C@H](C)Oc3ccc(NS(=O)(=O)c4ccc(F)cc4)cc3C(=O)N([C@@H](C)CO)C[C@@H]2C)cc1,inactive
12,Cc1ccc(S(=O)(=O)N2CCCCC2)cc1NC(=O)c1ccc2c(=O)n3c(nc2c1)CCCCC3,inactive
13,C[C@H](CO)N1C[C@H](C)[C@H](CN(C)C(=O)Nc2cccc3ccccc23)OCCCC[C@H](C)Oc2ccc(NC(=O)C3CCCCC3)cc2C1=O,inactive
14,CCCNC(=O)N1[C@H](C#N)[C@H](c2ccc(C#Cc3ccc(F)cc3)cc2)[C@H]1CO,inactive
15,C[C@H](CO)N1C[C@H](C)[C@H](CN(C)C(=O)Nc2ccc(F)cc2)OCCCC[C@H](C)Oc2ccc(NC(=O)Nc3ccc(F)cc3)cc2C1=O,inactive
16,C[C@H](CO)N1C[C@H](C)[C@H](CN(C)C(=O)Nc2ccccc2)OCCCC[C@H](C)Oc2ccc(NC(=O)CCC(F)(F)F)cc2C1=O,inactive
17,CC(C)CCn1cnc2c(oc3nc4c(cc32)CCCC4)c1=O,inactive
18,Cc1ccc(S(=O)(=O)N(C)C[C@H]2Oc3cc(Br)ccc3S(=O)(=O)N([C@H](C)CO)C[C@H]2C)cc1,inactive
19,Cn1nnnc1SCC(=O)N1CCN(C(=O)c2ccco2)CC1,inactive
20,CCCCNc1c(-c2cccc(-c3cc(C(C)=O)cs3)c2)nc2ccc(C)cn12,inactive
21,C[C@H](CO)N1C[C@H](C)[C@H](CN(C)C(=O)CN2CCOCC2)Oc2ncc(C#CCN(C)C)cc2C1=O,inactive
22,CN1CCN(c2ccc(NC(=O)N3CCc4ccccc43)cc2)CC1,inactive
23,CC(=O)N1CCc2cc(S(=O)(=O)C(C)CC(=O)NCc3ccco3)ccc21 (stereo not drawn),inactive
24,Cn1nnnc1Sc1ncnc2scc(-c3ccccc3C(F)(F)F)c12,inactive
25,COc1ccc(-c2cc(-c3nnc(COC(=O)C4CC4)o3)c3ccccc3n2)cc1OC,inactive

# Target: Melanocortin receptor 4 (Homo sapiens) (UniProt P32245)
# Assay: blockade of melanocortin 4 receptor signaling – cell-based, plate reader, cherry pick, counter-screen for LGR2 antagonist project, dose response (AID 743444)
# Details: MC4R-expressing cells, antagonist mode; series mostly up to 35 µM
row,SMILES,outcome
1,C[C@H](CO)N1C[C@H](C)[C@H](CN(C)C(=O)Nc2ccccc2)OCCCC[C@H](C)Oc2ccc(NC(=O)Nc3ccccc3)cc2C1=O,inactive
2,O=C(Nc1ccc(N2CCOCC2)c(S(=O)(=O)Nc2ccccc2Cl)c1)c1ccc(F)cc1,inactive
3,O=c1cc(-c2c(F)c(F)c(F)c(F)c2F)oc2ccccc12,inactive
4,CC[C@H](CO)Oc1cc(NCc2ccc(Cl)c(Cl)c2)c2ncn(C(C)C)c2c1,inactive
5,O=[N+]([O-])c1cc(S(=O)(=O)N2CCCCCC2)ccc1Cl,inactive
6,C[C@H]1CCCCO[C@@H](CN(C)C(=O)Nc2ccccc2)[C@@H](C)CN([C@@H](C)CO)C(=O)c2cc(NC(=O)NC3CCCCC3)ccc2O1,inactive
7,C[C@H](CO)N1C[C@H](C)[C@H](CN(C)C(=O)Nc2ccc3c(c2)OCO3)OCCCC[C@H](C)Oc2ccc(NC(=O)C3CCCCC3)cc2C1=O,inactive
8,C[C@@H]1CN([C@@H](C)CO)S(=O)(=O)c2ccc(C3=CCCC3)cc2O[C@H]1CN(C)C(=O)c1ccccc1,inactive
9,C[C@H](CO)N1C[C@H](C)[C@@H](CN(C)C(=O)Nc2ccc3c(c2)OCO3)Oc2c(cccc2N(C)C)C1=O,inactive
10,COc1ccc2[nH]c3c(c2c1)CCN1C(=O)N([C@@H](C)C(=O)NCc2ccc(C)cc2)C(=O)[C@]31C,inactive
11,COCC(=O)N[C@@H]1CC[C@@H](CC(=O)NCc2ccccc2OC)O[C@@H]1CO,inactive
12,CCC(=O)N(C)C[C@H]1Oc2cc(C#CCC(C)C)ccc2S(=O)(=O)N([C@H](C)CO)C[C@@H]1C,inactive
13,C[C@H]1CCCCO[C@@H](CN(C)C(=O)Nc2ccc3c(c2)OCO3)[C@@H](C)CN([C@@H](C)CO)C(=O)c2cc(NC(=O)NC3CCCCC3)ccc2O1,inactive
14,C[C@H](CO)N1C[C@H](C)[C@H](CN(C)C(=O)Nc2ccc(C(F)(F)F)cc2)OCCCC[C@H](C)Oc2ccc(NC(=O)CCC(F)(F)F)cc2C1=O,inactive
15,COc1ccc(NC(=O)N(C)C[C@@H]2OCCCC[C@H](C)Oc3ccc(NC(=O)C4CCCCC4)cc3C(=O)N([C@H](C)CO)C[C@@H]2C)cc1,inactive
16,Cc1ccc(-n2cc(CN(C)Cc3nccn3C)c(-c3cccc(C)c3)n2)cc1,inactive
17,C[C@H](CO)N1C[C@H](C)[C@H](CN(C)C(=O)Nc2ccccc2)OCCCC[C@H](C)Oc2ccc(NC(=O)C3CCCCC3)cc2C1=O,inactive
18,NCC[C@H]1CC[C@H](NS(=O)(=O)Cc2ccccc2)[C@@H](CO)O1,inactive
19,COc1ccc2cc(C#N)c(Nc3cccc(F)c3)nc2c1,inactive
20,C[C@H](CO)N1C[C@H](C)[C@H](CN(C)C(=O)Nc2cccc3ccccc23)OCCCC[C@H](C)Oc2ccc(NC(=O)C3CCCCC3)cc2C1=O,inactive
21,C[C@H](CO)N1C[C@H](C)[C@H](CN(C)C(=O)Nc2ccc(F)cc2)OCCCC[C@H](C)Oc2ccc(NC(=O)Nc3ccc(F)cc3)cc2C1=O,inactive
22,C[C@H](CO)N1C[C@H](C)[C@H](CN(C)C(=O)Nc2ccccc2)OCCCC[C@H](C)Oc2ccc(NC(=O)CCC(F)(F)F)cc2C1=O,inactive
23,Cc1ccc(S(=O)(=O)N(C)C[C@H]2Oc3cc(Br)ccc3S(=O)(=O)N([C@H](C)CO)C[C@H]2C)cc1,inactive
24,Cn1nnnc1SCC(=O)N1CCN(C(=O)c2ccco2)CC1,inactive
25,C[C@H](CO)N1C[C@H](C)[C@H](CN(C)C(=O)CN2CCOCC2)Oc2ncc(C#CCN(C)C)cc2C1=O,inactive
26,CC(=O)N1CCc2cc(S(=O)(=O)C(C)CC(=O)NCc3ccco3)ccc21 (stereo not drawn),inactive
27,Cn1nnnc1Sc1ncnc2scc(-c3ccccc3C(F)(F)F)c12,inactive
28,COc1ccc(-c2cc(-c3nnc(COC(=O)C4CC4)o3)c3ccccc3n2)cc1OC,inactive
